Calls of active or inactive are those of the source. Rule for the calls: active = hit-call score of the fitted dose curve at least 0.9, where 1 is the maximum; inactive = score below 0.9.

The target of the first experiment is Hepatocyte nuclear factor 3-beta (Homo sapiens) (UniProt Q9Y261). Kind of experiment: ATG_FoxA2_CIS: Attagene CIS-FACTORIAL HepG2 Assay for human Forkhead box A2 (FOXA2) (AID 2282942). To be noted: HepG2 cis-reporter transcription factor activity, 24 h; actives raise or lower the signal. In outline: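 Readout: fluorescent reporter transcripts resolved by capillary electrophoresis after RT-PCR. Transiently transfected HepG2, 24 h compound exposure, endogenous TF activity at cis promoter elements. Gain or loss of signal fitted relative to DMSO.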
Sequence of Hepatocyte nuclear factor 3-beta (Homo sapiens) (Q9Y261 whole entry, looked up): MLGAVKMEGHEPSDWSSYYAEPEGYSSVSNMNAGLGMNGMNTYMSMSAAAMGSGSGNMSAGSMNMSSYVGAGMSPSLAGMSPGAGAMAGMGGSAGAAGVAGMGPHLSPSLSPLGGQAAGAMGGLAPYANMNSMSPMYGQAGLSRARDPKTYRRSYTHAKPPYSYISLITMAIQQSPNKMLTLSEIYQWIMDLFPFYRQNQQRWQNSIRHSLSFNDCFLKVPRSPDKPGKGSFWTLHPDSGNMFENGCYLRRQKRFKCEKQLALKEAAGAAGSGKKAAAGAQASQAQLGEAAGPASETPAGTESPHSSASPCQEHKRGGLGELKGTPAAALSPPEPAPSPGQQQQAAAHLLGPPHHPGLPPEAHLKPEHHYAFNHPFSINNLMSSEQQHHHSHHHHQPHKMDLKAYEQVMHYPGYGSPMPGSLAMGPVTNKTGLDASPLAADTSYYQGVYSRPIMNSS
Regarding `Nc1ccc2c(c1)C(=O)c1ccccc1C2=O`, the outcome was inactive.

In the case of `CC(=O)C(C)=CC1C(C)=CCCC1(C)C` (stereo not given), the compound was called inactive.

For the compound `CCCCCCC(=O)OCC`, the result was inactive.

As for `CCCCN(CCCC)CCCC`, the call was inactive.

Take `Cc1nc(C)nc(N2C[C@@H](C)N(c3ccnc([C@@H](C)O)n3)[C@@H](C)C2)n1`: the outcome was inactive.

`CC(=O)OCCOCCOCCOC(C)=O`: the compound was called inactive.

Regarding `CCOC(=O)CCC(=O)OCC`, the compound was classed as inactive.

For the compound `CC(=O)Oc1ccccc1C(=O)O`, the call was inactive.

For the compound `CC(=O)OC/C=C(\C)CCC=C(C)C`, the outcome was inactive.

In the case of `CC(C)c1ccc(C(=O)N=C(N)N)cc1S(C)(=O)=O`, the result was inactive.

Take `Cc1ccc(Cl)cc1`: the outcome was inactive.

With `C[Si]1(C)O[Si](C)(C)O[Si](C)(C)O[Si](C)(C)O1`, the result was inactive.

As for `C=CCc1ccc(O)c(OC)c1`, the outcome was inactive.

Take `COc1cccc2c1C(=O)c1c(O)c3c(c(O)c1C2=O)C[C@@](O)(C(=O)CO)C[C@@H]3O[C@H]1C[C@H](N)[C@H](O)[C@H](C)O1`: the outcome was inactive.

Take `Cc1cccc(C)c1O`: the call was inactive.

For `CCCCCC(=O)O`, the compound was classed as inactive.

As to `Oc1ccc2ccccc2c1N=Nc1ccccc1`, the AC50 was 0.14 µM (active).

Consider `NS(=O)(=O)c1cc2c(cc1Cl)NCNS2(=O)=O`, for which the compound was classed as inactive.

As to `Cc1ccccc1Cl`, the result was inactive.

Turning to `COc1ccc2c(c1)c(CC(=O)O)c(C)n2C(=O)c1ccc(Cl)cc1`, the call was inactive.

With `Cc1cccc(Nc2cc(Cl)nc(SCC(=O)O)n2)c1C`, the result was inactive.

`CCOC(=O)C(C)(C)Oc1ccc(Cl)cc1`: the outcome was inactive.

In the case of `CCCCOC(=O)CCCCCCCCC(=O)OCCCC`, the compound was called inactive.

`CCc1c(C(=O)NN2CCCCC2)nn(-c2ccc(Cl)cc2Cl)c1-c1ccc(Br)cc1`: the compound was called inactive.

For `Oc1ccc2c(c1)OC[C@@H](N1CCC(O)(c3ccc(F)cc3)CC1)[C@H]2O`, the call was inactive.

`O=C(O)CCCCC(=O)O`: the result was inactive.

Consider `CCCCCCCCCCCCCCCCCC(=O)O`, for which the result was inactive.

Turning to `CCCCCCCCCCCC(=O)OC`, the call was inactive.

Regarding `O=C(N[C@@H](Cc1ccccc1)[C@@H](O)C(=O)N1C[C@@H](O)[C@@H](O)C1)c1cc2cc(Cl)ccc2[nH]1`, the call was inactive.

With `CCCCCCCC=O`, the result was inactive.

Test system in another experiment: not listed separately
The experiment in a line: ATG_FoxO_CIS: Attagene CIS-FACTORIAL HepG2 Assay for human Forkhead box O (FoxO) (AID 2282943). To be noted: HepG2 Attagene cis-reporter, FoxO element, mRNA; actives raise or lower the signal. In outline:
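HepG2 cells transiently transfected with cis-promoter-driven multiple reporter transcription units; 24 h after chemical dosing, reporter mRNA quantified by RT-PCR, fluorescent primer extension, HpaI digestion and capillary electrophoresis. Bidirectional fitting versus DMSO baseline.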
Take `Nc1ccc2c(c1)C(=O)c1ccccc1C2=O`: the outcome was inactive.

`CC(=O)C(C)=CC1C(C)=CCCC1(C)C` (stereo not given): the call was inactive.

As to `CCCCCCC(=O)OCC`, the result was inactive.

Take `CCCCN(CCCC)CCCC`: the call was inactive.

Take `Cc1nc(C)nc(N2C[C@@H](C)N(c3ccnc([C@@H](C)O)n3)[C@@H](C)C2)n1`: the call was inactive.

In the case of `CC(=O)OCCOCCOCCOC(C)=O`, the outcome was inactive.

`CCOC(=O)CCC(=O)OCC`: the result was inactive.

On to `CC(=O)Oc1ccccc1C(=O)O`, for which the outcome was inactive.

With `CC(=O)OC/C=C(\C)CCC=C(C)C`, the outcome was inactive.

As for `CC(C)c1ccc(C(=O)N=C(N)N)cc1S(C)(=O)=O`, the outcome was inactive.

As to `Cc1ccc(Cl)cc1`, the result was inactive.

`C[Si]1(C)O[Si](C)(C)O[Si](C)(C)O[Si](C)(C)O1`: the call was inactive.

`C=CCc1ccc(O)c(OC)c1`: the compound was called inactive.

Consider `COc1cccc2c1C(=O)c1c(O)c3c(c(O)c1C2=O)C[C@@](O)(C(=O)CO)C[C@@H]3O[C@H]1C[C@H](N)[C@H](O)[C@H](C)O1`, for which the AC50 was 0.543 µM (active).

For `Cc1cccc(C)c1O`, the result was inactive.

As for `CCCCCC(=O)O`, the outcome was inactive.

`Oc1ccc2ccccc2c1N=Nc1ccccc1`: the outcome was inactive.

`NS(=O)(=O)c1cc2c(cc1Cl)NCNS2(=O)=O`: the outcome was inactive.

As to `Cc1ccccc1Cl`, the result was inactive.

Consider `COc1ccc2c(c1)c(CC(=O)O)c(C)n2C(=O)c1ccc(Cl)cc1`, for which the call was inactive.

In the case of `Cc1cccc(Nc2cc(Cl)nc(SCC(=O)O)n2)c1C`, the result was inactive.

Consider `CCOC(=O)C(C)(C)Oc1ccc(Cl)cc1`, for which the compound was classed as inactive.

In the case of `CCCCOC(=O)CCCCCCCCC(=O)OCCCC`, the compound was classed as inactive.

In the case of `CCc1c(C(=O)NN2CCCCC2)nn(-c2ccc(Cl)cc2Cl)c1-c1ccc(Br)cc1`, the call was inactive.

Regarding `Oc1ccc2c(c1)OC[C@@H](N1CCC(O)(c3ccc(F)cc3)CC1)[C@H]2O`, the compound was classed as inactive.

In the case of `O=C(O)CCCCC(=O)O`, the compound was called inactive.

With `CCCCCCCCCCCCCCCCCC(=O)O`, the compound was called inactive.

Take `CCCCCCCCCCCC(=O)OC`: the result was inactive.

As to `O=C(N[C@@H](Cc1ccccc1)[C@@H](O)C(=O)N1C[C@@H](O)[C@@H](O)C1)c1cc2cc(Cl)ccc2[nH]1`, the outcome was inactive.

`CCCCCCCC=O`: the result was inactive.

By AC50 is commonly meant the concentration giving half of the maximal activity seen.

The record behind these values is PubChem BioAssay (EPA / NIEHS).
